Screening data from PubChem.
An excerpt weighted towards active compounds, which were near 5.7% of everything screened.
BAZ2B block: qHTS Assay for Inhibitors of BAZ2B; Potency, µM (series often up to 114 µM), without a hit: top-dose activity change, negative = inhibition, usual class: inhibitors; AID 504333, 2011; Bromodomain adjacent to zinc finger domain protein 2B (Homo sapiens), Q9UIF8; hit rate 4.4% among 360,000; AlphaScreen BAZ2B-H3K14Ac peptide displacement; also: potency is read from the fitted curve at half-maximal effect; % is scaled to controls: 0 for no effect and ±100 for the full control effect; nearly all actives have a fitted effect of over 60% in size
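AlphaScreen luminescence quantifies BAZ2B engagement of H3K14Ac peptide; the protein and biotinylated peptide are both at 50 nM final, buffer PBS pH 7.4 with 0.01% Tween-20, all steps at room temperature.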
HP1b binding inh: HTS for Inhibitors of HP1-beta Chromodomain Interactions with Methylated Histone Tails; Chromobox protein homolog 1 (Homo sapiens), P83916; AlphaScreen HP1-beta / biotin-H3K9me3 peptide binding; Potency, µM (highest dose often 114 µM), without a hit: at the top dose activity change, negative = inhibition, actives largely listed as inhibitors; hit rate 0.56% among 390,000; AID 540317, 2011; also: potency is read from the fitted curve at half-maximal effect; nearly all actives have a fitted effect of over 70% in size
Target sequence (P83916 whole entry, looked up): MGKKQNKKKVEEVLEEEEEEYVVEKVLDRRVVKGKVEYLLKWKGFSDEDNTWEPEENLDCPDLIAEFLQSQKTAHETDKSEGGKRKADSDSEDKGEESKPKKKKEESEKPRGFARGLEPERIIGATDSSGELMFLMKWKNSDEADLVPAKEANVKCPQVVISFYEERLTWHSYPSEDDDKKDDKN
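AlphaScreen: HP1-beta (50 nM) preformed 30 min with biotin-H3(1-18)K9me3 peptide (50 nM) in PBS pH 7.4, 0.01% Tween-20. Compound added for 30 min at RT, then streptavidin donor/nickel chelate acceptor beads (10 ug/mL) for 30 min.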
L3MBTL1 block: qHTS Assay for the Inhibitors of L3MBTL1. AlphaScreen L3MBTL1–H3K9me1 peptide binding. Potency, µM (highest dose often 57.1 µM), for the others: at the highest dose activity, negative = inhibition, actives largely listed as inhibitors. hit rate 0.66% among 230,000. AID 485360, 2010; also: potency is read from the fitted curve at half-maximal effect; % is scaled to controls: 0 for no effect and ±100 for the full control effect; nearly all actives have a fitted effect of over 60% in size
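AlphaScreen proximity signal between nickel-chelate acceptor and streptavidin donor beads (final 10 ug/mL) reports binding of 50 nM L3MBTL1 to 75 nM biotin-H3 K9me1 peptide; complex incubated with compounds 30 min at room temperature; cefsulodin titration as control.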
JMJD2E inh: qHTS Assay for Inhibitors of Human Jumonji Domain Containing 2E (JMJD2E). Lysine-specific demethylase 4E (Homo sapiens), B2RXH2. JMJD2E catalytic domain, FDH-coupled NADH fluorescence (FDH is formaldehyde dehydrogenase). Potency, µM (highest dose often 57.1 µM), inactives show top-dose activity change, negative = inhibition, actives largely listed as inhibitors. hit rate 1.6% among 230,000; active = well fitted inhibition curve with a large enough effect, not every such curve was filed as active; inconclusive = small, poorly fitted or top-dose-only effect, or another doubt; inactive = no such curve, though single readings can be large or run the other way;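 also: potency is read from the fitted curve at half-maximal effect; 0% = wells with enzyme and -100% = buffer wells without enzyme; nearly all actives have a fitted effect of over 50% in size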
Target sequence (B2RXH2 1-337 limits assumed): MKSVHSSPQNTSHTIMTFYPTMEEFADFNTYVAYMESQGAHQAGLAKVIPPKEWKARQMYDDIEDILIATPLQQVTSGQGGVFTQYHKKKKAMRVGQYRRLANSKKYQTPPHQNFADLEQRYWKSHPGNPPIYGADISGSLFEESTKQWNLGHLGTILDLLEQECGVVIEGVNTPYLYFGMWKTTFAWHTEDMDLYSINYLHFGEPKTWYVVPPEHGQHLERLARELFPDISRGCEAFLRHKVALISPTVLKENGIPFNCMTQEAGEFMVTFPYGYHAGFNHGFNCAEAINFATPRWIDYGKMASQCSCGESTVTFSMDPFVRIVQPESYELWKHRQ
PI5P4K alpha inh: qHTS for Inhibitors of phosphatidylinositol 5-phosphate 4-kinase (PI5P4K); PI5P4Kalpha enzyme, ADP-Glo luminescence, 60 min; stronger effect = lower value; max response, %; hit rate 1.2% among 330,000; active = max response of -50% or lower; inconclusive = between -30% and -50%; inactive = -30% or higher; also: value at the top dose of about 77 µM; % is scaled to controls: 0 for no effect and ±100 for the full control effect
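PI5P4Kalpha ADP-Glo assay; 5 microM ATP final; 60 min RT reaction; HEPES pH 7.4/EGTA/CHAPS, 5% DMSO; controls lacking substrate or enzyme; luminescent end-point.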
JMJD2A Tudor inh: qHTS Assay for Inhibitors of JMJD2A-Tudor Domain | AlphaScreen JMJD2A-Tudor / H3K4me3 peptide binding | Potency, µM (highest dose often 114 µM), inactives show at the highest dose activity change, negative = inhibition, most hits filed as inhibitors | hit rate 4.4% among 390,000 | Lysine-specific demethylase 4A (Homo sapiens), O75164 | AID 504339, 2011; also: potency is read from the fitted curve at half-maximal effect; % is scaled to controls: 0 for no effect and ±100 for the full control effect; nearly all actives have a fitted effect of over 50% in size
Starred values were filed as active, the others as inactive; i = inactive; ? = inconclusive; / = no result given; [ ] = remark or other dose. Unless noted, calls follow the shape of the dose curve; as a rule, active = well fitted inhibition curve with a large enough effect; inconclusive = small, poorly fitted or top-dose-only effect; inactive = no such curve, though single readings can be large or run the other way.

SMILES	BAZ2B block	HP1b binding inh	L3MBTL1 block	JMJD2E inh	PI5P4K alpha inh	JMJD2A Tudor inh
O=C(c1ccc([N+](=O)[O-])cc1)N1CCC(Cc2ccccc2)CC1	?	-8%	-21%	-5%	5	?
Cc1ccc(C)c(-n2nnc(-c3nc(-c4ccc(Cl)cc4)no3)c2N)c1	-32%	18%	/	/	/	-7%
Nc1ccc(Nc2nc3ccccc3[nH]2)cc1	45µM*	?	-14%	/	-52*	56µM*
CN(C)c1ccc(C=c2c3ccccc3n3c2cc(-c2ccc(Cl)cc2)[n+]3C)cc1	/	13µM*	/	/	-57*	45µM*
CN(C)CCCN(C(=O)c1ccc(S(=O)(=O)N(C)C2CCCCC2)cc1)c1nc2ccc(Br)cc2s1	?	-13%	/	/	0	35µM*
COc1cccc(-n2c(C)cc(/C=C3/C(=N)N4C(=NC3=O)SN=C4S(C)(=O)=O)c2C)c1	56µM*	-11%	/	?	-63*	?
C=CCSc1nc2c(N)ncnc2n1C1OC(CO)C(O)C1O (stereo unspecified)	/	/	/	/	-5	/
Cc1csc(SCC(=O)c2ccc(S(=O)(=O)N3CCOCC3)cc2)n1	-7%	-10%	-10%	-7%	-12	56µM*
CC1(C(=O)O)Sc2[nH]c(=O)sc2C2c3ccccc3OC(=O)C21 (stereo unspecified)	?	34%	-10%	?	-91*	-8%
Cc1noc(C)c1S(=O)(=O)Nc1ccc(C(=O)Nc2ccc(C(C)C)cc2)cc1	/	-6%	/	/	/	-26%
Cc1c(C#N)c2ccccc2n1CC(=O)N1CCCC1	32%	?	37%	-6%	-8	79µM*
CNc1ccc(Cl)nn1	-8%	19%	14%	-27%	-2	-1%
NC(=O)c1cccc(C[C@H](C(=O)O)N2C(=O)c3ccc(C(=O)O)cc3C2=O)c1	-4%	/	1%	/	/	?
O=C(Cn1cnc([N+](=O)[O-])n1)N/N=C/c1ccccc1O	14µM*	50%	?	25µM*	3	?
NS(=O)(=O)c1ccc(NC(=S)NC(=O)/C=C/c2cccs2)cc1	-3%	19%	-8%	-8%	6	4%
Cc1cc(C)c(C)c(S(=O)(=O)N2CCC(C(=O)OCC(=O)N3c4ccccc4NC(=O)C3(C)C)CC2)c1C	50µM*	-10%	/	-9%	-2	?
CCN(CC)C(=O)c1sc(NC(=O)c2ccc(Br)o2)c(C(=O)OC)c1C	0%	19%	/	?	/	-10%
Cn1c(N)nc2nc[nH]c2c1=S	/	46%	/	/	0	40µM*
CCCCc1ccc(C2C3=C(CC(C)(C)CC3=O)NC3=C2C(=O)c2ccccc23)cc1 (stereo unspecified)	?	?	-26%	-3%	8	?
NC(=Nc1ccc(N)cc1)C(N)=Nc1ccc(N)cc1	5.6µM*	-25%	32µM*	?	-11	25µM*
O=C(NCc1ccccc1)c1ccc2c(=O)[nH]c3c(C(=O)NCC4CCCO4)sc(=S)n3c2c1 (stereo unspecified)	40µM*	?	5%	4%	-17	?
CCOc1ccc(CNC(=O)c2cc3ccccn3n2)cc1OC	-10%	10%	/	/	/	-13%
CC1CCC/C(=N\Nc2ccc(Cl)c(C(=O)O)c2)C1 (stereo unspecified)	-37%	5%	?	?	-10	79µM*
CC1CC=CC2C1C(=O)N(Cc1ccccc1)C2c1ccoc1 (stereo unspecified)	/	4%	/	/	/	-25%
O=C(COc1ccccc1)Nc1nnc(-c2ccccc2Cl)o1	/	27%	/	/	-4	22µM*
SMILES	BAZ2B block	HP1b binding inh	L3MBTL1 block	JMJD2E inh	PI5P4K alpha inh	JMJD2A Tudor inh
N#C/C(=C\c1ccc(N2CCOCC2)o1)C(=O)NCCc1ccccc1	-27%	21%	-11%	40µM*	9	-32%
Cc1ccc(Nc2c(-c3ccc(C)o3)nc3ccccn23)cc1	/	-14%	/	/	/	?
Cc1cc(C)nc(SCc2n[nH]c(=S)n2C)n1	12%	26%	?	-8%	-7	40µM*
COc1ccc(-n2nc(C(=O)NCC(=O)N3CCOCC3)c3ccccc3c2=O)c(OC)c1	4%	-18%	/	/	-2	-6%
COc1cccc(Cn2c(CNS(=O)(=O)c3ccc4c(c3)CCCC4)nc3cccnc32)c1	-13%	14%[57 µM]	/	/	/	-28%
O=C(N/N=C/c1cccc([N+](=O)[O-])c1)C1COc2ccccc2O1 (stereo unspecified)	10%	25%	/	-4%	12	0%[11.4 µM]
S=c1[nH]nc(CN2CCCC2)n1Cc1ccccc1	-4%	11%	?	-3%	-10	3.5µM*
COc1ccc(-c2nnc(SCC(=O)NCc3ccc(C)cc3)nc2-c2ccc(OC)c(OC)c2)cc1OC	-25%	11%	/	/	/	-29%
COc1ccccc1/C=C1/SC(=S)N(CCC(=O)Nc2cccnc2)C1=O	-2%	24%	/	/	1	?
Cc1cccc(OCCCCCN2CCOCC2)c1	-2%	22%	3%	/	8	1%
CC(C)c1cccc(C(C)C)c1OCCCCN1CCCC1	7%	14%	/	-1%	/	-26%
CC1(C)Cc2c(sc3c2c(=N)n(Cc2ccco2)c(=O)n3Cc2ccccc2)CO1	79µM*	-7%	/	-8%	-5	-8%[11.4 µM]
O=C1/C(=C/c2cccc(Br)c2)SC(=S)N1/N=C/c1cc([N+](=O)[O-])ccc1O	35µM*	-4%	/	-13%	-28	?
CCCCOCC(O)CCc1n[nH]c(=S)n1-c1ccccc1 (stereo unspecified)	-15%	50%	46%	0%	-4	?
O=C(CN1C(=O)/C(=C/c2ccccc2)SC1=S)Nc1cccnc1	?	52%	-14%	-14%	3	-8%
O=C(NCCc1ccccc1)c1n[nH]c2ccccc12	-17%	36%	-21%[11.4 µM]	7%	2	-5%
Cc1ccc(Cl)cc1-n1ncc2c(Nc3cccc(C)c3C)ncnc21	-16%	-1%	/	/	/	-35%
